This is a sample that favours compounds with a hit; in the whole collection about 13% have one here.
LASV entry inh: qHTS for Inhibitors of binding or entry into cells for Lassa Virus; hit rate 1.2% among 300,000; Lassa virus pseudotype entry inhibition, cell reporter; Potency, µM (series often up to 37.9 µM), without a hit: top-dose activity change, negative = inhibition, actives largely listed as inhibitors; AID 540256, 2011; calls by dose curve; tested in HEK293 cells; also: potency is read from the fitted curve at half-maximal effect; % is scaled to controls: 0 for no effect and ±100 for the full control effect; nearly all actives have a fitted effect of over 50% in size
Cycloheximide cs: Cycloheximide Counterscreen for Small Molecule Inhibitors of Shiga Toxin; cell reporter, cycloheximide protein synthesis inhibition counterscreen; max response, %; hit rate 12% among 300,000; AID 2314, 2010; in the data active = max response mostly above about 13%, no sharp cut-off; inactive = mostly below about 14%; also: read at 38.3 µM for the half of the compounds with a filed dose; 0% is about no effect
Shiga toxin inh: A qHTS for Small Molecule Inhibitors of Shiga Toxin. Vero cells, Shiga toxin protein synthesis inhibition reporter. inhibition, % at 38.7 µM. hit rate 9.2% among 290,000; in the data active = inhibition mostly above about 28%, no sharp cut-off; inactive = mostly below about 43%; also: 0% is about no effect
FMDV inh: High Throughput Screening for Foot and Mouth Disease Virus Antivirals | AID 1159524, 2015 | Potency, µM (top dose mostly 57.9 µM), inactives show at the highest dose activity change, negative = inhibition, hits mostly inhibitors | FMDV antiviral cell-based qHTS | hit rate 1.2% among 410,000; calls by dose curve; tested in HEK293T cells; also: read-out not given here; potency is read from the fitted curve at half-maximal effect; % is scaled to controls: 0 for no effect and ±100 for the full control effect; nearly all actives have a fitted effect of over 45% in size
MARV entry inh: qHTS for inhibitors of binding or entry into cells for Marburg Virus | Marburg virus pseudotyped entry inhibition, cell reporter | Potency, µM (top dose mostly 37.8 µM), for the others: at the highest dose activity change, negative = inhibition, actives largely listed as inhibitors | hit rate 1.8% among 300,000; calls by dose curve; tested in HEK293 cells; also: potency is read from the fitted curve at half-maximal effect; % is scaled to controls: 0 for no effect and ±100 for the full control effect
HCV inh: qHTS Assay for Inhibitors of Hepatitis C Virus (HCV); Potency, µM (titrated, usually from 41.8 µM), without a hit: top-dose activity change, negative = inhibition, most hits filed as inhibitors; hit rate 3.4% among 340,000; Huh7.5.1 HCVcc-Cre infection, luciferase reporter, 44 h; active = well fitted inhibition curve with a large enough effect; inconclusive = small, poorly fitted or top-dose-only effect, or another doubt; inactive = no such curve, though single readings can be large or run the other way; also: potency is read from the fitted curve at half-maximal effect; % is scaled to controls: 0 for no effect and ±100 for the full control effect
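A cell-based infection assay in which seeded cells (1,000 per well) receive test compound after 4 h, are inoculated with HCVcc-Cre at approximately 0.5 moi, and are incubated 44 h before luminescence detection.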
An asterisk follows results filed as active; ? = inconclusive; / = no result given; [ ] = another dose, or the depositor's remark.

SMILES | LASV entry inh | Cycloheximide cs | Shiga toxin inh | FMDV inh | MARV entry inh | HCV inh
Cc1cccc(/C=C2\CCC(C3CCCC3)C2=O)c1 (stereo not drawn) | -9% | 15* | 14 | 85% | ? | 43%
CN1CCN(CC(=O)Nc2ccc(Oc3ccccc3)cc2)CC1 | -5% | 6 | -9 | 1% | ? | ?
CN(C)c1ncc2nc(-c3cccc(C#N)c3)c(=O)n(C)c2n1 | / | / | / | -9% | / | /
FC(F)(F)c1nnc(-c2ccccc2)nc1Oc1ccc(Cl)cc1Cl | 24% | 1 | -6 | ? | 14% | 25%
Cc1ccc(C(=O)Nc2cccc(NC(=O)c3ccc(C)cc3)n2)cc1 | -9% | / | / | 26% | -9%[46.1 µM] | -17%
Cc1ccc(-n2cnc3cc(C(=O)NCCC4=CCCCC4)ccc32)c(C)c1 | ? | / | / | -10% | / | /
O=C(O)CC1(CC(=O)NCc2ccc(F)cc2)CCCCC1 | / | 9 | 13 | 11% | / | -1%
O=C(Nc1ccccc1)NC1(C(=O)NCc2ccc3c(c2)OCO3)CCCCC1 | 3% | 2 | -6 | 24% | -6% | ?
Nc1ccc2oc(-c3ccccc3Cl)cc(=O)c2c1O | 2% | 50* | 43* | 65% | -5% | ?
CCN(CC)C(=S)SCc1csc(CC(=O)Nc2ccccc2C)n1 | -21%[46.1 µM] | -4 | -5 | 0% | ? | ?
CC(C)Sc1ccc(C(=O)Nc2ccc(F)cc2F)cn1 | 19% | 48* | 50* | -8% | ? | -11%
Cc1cc(NC(=O)c2noc3c2CCCCC3)no1 | -18% | 29* | 130* | 45% | ? | 14%
Cc1ccc(C(=O)NCCn2ccc3ccccc32)cc1[N+](=O)[O-] | -25% | 35* | 80* | 21% | ? | -27%
COC(=O)c1sc(NC(=S)NC(=O)c2cc(OC)c(OC)c(OC)c2)nc1C | / | -1 | -7 | -20% | / | -24%
C=CCn1c(C)cc(C(=O)CSc2nnc(-c3cccc(S(=O)(=O)N(CC)CC)c3)o2)c1C | ? | 16 | -17 | -16% | -22%[46.1 µM] | 8.9µM*
COc1cc(CNC(C)(C)CO)cc(Br)c1OCc1ccc(Cl)cc1 | ? | -3 | 8 | 0% | ? | 5µM*
O=C(Nc1ccc(F)cc1)c1ccc(-n2ccnc2)nc1 | 2% | -4 | -11 | 4% | 17% | 6%
CCc1ccc(NC(=O)Nc2ccsc2C(=O)OC)cc1 | / | 36* | 42* | -64% | / | -19%
COc1ccc(CCNc2ncnc3sc(C)cc23)cc1OC | ? | 1 | -1 | 32µM* | ? | 2.2µM*
COc1ccc2cc(C(=O)N3CCN(c4ccccc4OC)CC3)[nH]c2c1 | / | -1 | 20 | -2% | / | 6%
O=C(CNC(=O)c1ccc(Br)o1)Nc1ccc(N2CCCCCC2)cc1 | -12% | / | / | 9% | -24% | 19%
O=C1c2cccc3cccc(c23)C(=O)C1(O)O | -24% | / | / | 22µM* | ? | -26%
CCOC(=O)c1cc(-c2ccccc2)sc1NC(=O)C(C)OC(=O)c1ccncc1 (stereo not drawn) | 5% | -2 | 0 | -11% | -2% | -11%
CCOC(=O)N1CCN(C(=O)CN(c2ccc(OC)cc2)S(C)(=O)=O)CC1 | -14% | -2 | -7 | 7% | -4% | ?
Cc1cc(Cl)ccc1OC(C)C(=O)N1CCCN(C(=O)C(C)Oc2ccc(Cl)cc2C)CC1 (stereo not drawn) | ? | -2 | -21 | 28µM* | ? | ?
SMILES | LASV entry inh | Cycloheximide cs | Shiga toxin inh | FMDV inh | MARV entry inh | HCV inh
CCN1CCN(Cc2ccc(OC)c(OCc3ccccc3)c2)CC1 | 13% | -1 | -5 | -21% | ? | -11%
O=C(Nc1ccc2nc(C3CC3)n(Cc3ccccc3)c(=O)c2c1)C1CC1 | / | 23* | 31* | 52% | / | -3%
O=C(NC(=S)Nc1ccc(F)c([N+](=O)[O-])c1)c1ccccc1F | ? | 23* | 37* | 13% | ? | -28%
Cc1cc(OCC(=O)N2CCOCC2)cc2oc(=O)c3ccccc3c12 | 1% | 21* | 36* | -15% | ? | -4%
Cc1c(C)c2ccc(OCc3ccc(C(=O)O)o3)c(C)c2oc1=O | 4.1µM* | 32* | 58* | 18µM* | ? | 19%
CN(C)C(=O)N1CCN(S(=O)(=O)c2ccc3ccccc3c2)CC1 | ? | -3 | / | -14% | 0%[46.1 µM] | ?
COc1cccc(-c2nc3cc4c(cc3cc2CN(C(=O)c2cccs2)C2CC2)CCC4)c1OC | / | / | / | 32µM* | / | /
O=C(Cn1nc(-c2ccc(Cl)cc2)c2ccccc2c1=O)Nc1cccnc1 | -19% | -1 | -33 | 0% | ? | -26%
CO[C@@H]1CN(C)C(=O)c2cc(NC(=O)NC3CCCCC3)ccc2OC[C@@H](C)N(CCc2ccccc2)C[C@@H]1C | / | / | / | 0% | / | /
Cc1ccccc1NC(=O)c1ccc(-c2ccc(Cl)cc2Cl)o1 | 8% | 21* | 41 | 6% | -10%[46.1 µM] | 13µM*
O=C(NCc1ccccc1)C1CCC(CNS(=O)(=O)c2cccs2)CC1 (stereo not drawn) | -1% | 2 | -4 | -19% | -10%[46.1 µM] | -15%
CCOc1ccc(Nc2nc3ccccc3n3nnnc23)cc1 | / | 59* | 100* | 7% | / | 13%
O=C(NCCCN1CCN(c2ccccc2F)CC1)c1sc2ncccc2c1-n1cccc1 | -10%[46.1 µM] | / | / | -11% | / | /
CC1=C(C(=O)OCc2ccc3c(c2)OCO3)C(c2ccccc2OCc2ccccc2)NC(=O)N1 (stereo not drawn) | -22% | 1 | -27 | / | ? | 10µM*
O=C(Nc1ccc(F)cc1)N1CCOCC1 | ? | -2 | 23 | 6% | -9% | 11%
CCOC(=O)NN=C1CCC(c2ccccc2)CC1 (stereo not drawn) | / | 9.8* | 10 | 7% | / | 10%
Oc1ccccc1C1C=C(c2ccc3c(c2)OCO3)NC(c2cccc(Br)c2)N1 (stereo not drawn) | / | 28* | 93* | / | / | /
O=C(Nc1ccc(Cl)cn1)Nc1ccc(Cl)cn1 | -1% | -1 | 27 | 26% | 5%[46.1 µM] | 9%
COc1cccc(NC(=O)CN(C)C(=O)c2ccc(COc3ccccc3)cc2)c1 | 0% | / | / | -20% | -19% | ?
COc1ccc(-n2nnnc2C(CCc2ccccc2)N2CCC(n3c(=O)[nH]c4ccccc43)CC2)cc1 (stereo not drawn) | / | / | / | 28µM* | / | /
C/C(=N\Nc1nc2c(s1)CCCC2)c1ccc(Cl)cc1 | -21% | 83* | 116* | ? | ? | -24%
C/C(=N\NC(=O)c1nnn(-c2nonc2N)c1-c1ccccc1)c1ccccc1O | ? | 1 | -16 | 29% | ? | 6.3µM*
COc1cc(OC)c(NC(=O)N2CCC(CN3CCCC3)CC2)cc1Cl | 26%[46.1 µM] | / | / | -10% | / | /
CCN1CCCC1CNC(=O)c1cnn(-c2ncc(C)c(-c3ccc(F)cc3)n2)c1C(C)C (stereo not drawn) | / | / | / | -7% | / | /
C=C1C(=O)O[C@@H]2[C@H]3O[C@]3(C)CCC=C(C)CC[C@@H]12 | 9.2µM* | / | / | -19% | 22µM* | /
Cc1nn(-c2ccccc2)c(Cl)c1C(=O)NNC(=O)c1ccncc1 | / | / | / | -2% | / | 1%
CN(CC(=O)N1CCN(c2ccc(F)cc2)CC1)S(=O)(=O)c1ccc(F)cc1 | -3% | 14 | 33* | 0% | -18% | 2%

Screening data as filed in PubChem BioAssay.
